The source of these data is PubChem BioAssay AID434970 (Sanford-Burnham Center for Chemical Genomics, 2010).

About 310 (2.8%) of roughly 11,000 compounds were called active. No stated cut-off is given here; in the data, active means activity change below about -85%; inactive means the rest. Only a selection was taken, and actives are over-represented in it overall.

This experiment concerns intestinal alkaline phosphatase [Mus musculus]. Kind of experiment: activators of mouse IAP, confirmation, biochemical, luminescence, single concentration (AID 434970). To be noted: purified mouse IAP, CDP-Star luminescence, 30 min, at 10 µM; activation factor: measured here: IAP activation factor, stronger effect = higher value; activity change, negative = activation: stronger effect = lower value.
On to `Cc1cc(C)cc(NC(=O)Nc2ccc(N3CCCCC3)cc2)c1`, for which the activation factor was 1.16 and the activity change, negative = activation was -15.9% (inactive).
For `NS(=O)(=O)c1cc(C(=O)NC2CCSc3ccccc32)ccc1Cl` (configuration not stated), the activation factor was 0.16 and the activity change, negative = activation is 84% (inactive).
The matching figures for `Cc1cc(Cn2nc(-c3ccccc3)cc2C(=O)NCc2cccc(Br)c2)on1`: 3.29 and -230% (active).
The corresponding values for `O=C(Nc1cccc(-c2cccc(Cl)c2)c1)C1CCN(C2CCC2)CC1` are 3.94 and -294% (active).
The matching figures for `CC(C)(C)c1n[nH]c(=S)n(N)c1=O`: 1.04 and -4.25% (inactive).
As for `COC(=O)C1=C(C)NC2=C(C(=O)C(C(=O)OC)C(c3ccc(OC)cc3)C2)C1c1ccccn1` (configuration not stated), the activation factor amounted to 1.07 and the activity change, negative = activation is -6.6% (inactive).
The matching figures for `O=C1CN(c2ccccc2F)C(=O)CN1c1ccccc1F`: 1.01 and -1.1% (inactive).
The corresponding values for `COc1ccc(CN2CCC(n3nccc3NC(=O)CCc3ccccc3)CC2)c(C)c1C` are 1.6 and -60% (inactive).
`Cc1cccc(NC(=S)NC(C)CCc2ccccc2)c1` (configuration not stated): the activation factor amounted to 1.15 and the activity change, negative = activation is -14.6% (inactive).
The matching figures for `CC(=O)c1cccc(NC(=O)NC(C)C2CCCO2)c1` (configuration not stated): 1.12 and -12.2% (inactive).
The matching figures for `CCCCSCCCNC(=O)Nc1ccc(CC)cc1`: 1.39 and -38.9% (inactive).
Take `O=C(c1cccs1)N1CCCC(c2ccccc2)C1` (configuration not stated): the activation factor amounted to 0.929 and the activity change, negative = activation was 7.1% (inactive).
The corresponding values for `COCCOC(=O)c1c(C)n(C)c2ccc(OC(=O)C3CC3)cc12` are 1.07 and -7.45% (inactive).
As for `COc1ccc(C)cc1NC(=O)C1C2C=CC(C2)C1C(=O)O` (configuration not stated), the activation factor is 0.955 and the activity change, negative = activation was 4.55% (inactive).
For the molecule `COc1ccc(NC(=O)Nc2ccc3c(c2)C(=O)N([C@H](C)CO)C[C@H](C)[C@@H](CN(C)S(=O)(=O)c2cccs2)O3)cc1`, the activation factor turned out to be 2.1 and the activity change, negative = activation is -110% (active).
Consider `O=C(Nc1ccccc1)Nc1ccc(Cl)c(S(=O)(=O)N2CCOCC2)c1`, for which the activation factor came out at 1.53 and the activity change, negative = activation is -53.4% (inactive).
As for `CCOc1ccc(NC(=O)CS(=O)CC(=O)NC2CCCc3ccccc32)cc1` (configuration not stated), the activation factor worked out at 1 and the activity change, negative = activation is -0.45% (inactive).
The corresponding values for `Cc1oc(S(=O)(=O)N2CCCCC2)cc1NC(=O)Nc1ccc(Cl)cc1` are 1.42 and -41.8% (inactive).
Turning to `OC[C@@H]1[C@@H](c2ccc(Cl)cc2)C(c2cccc(Cl)c2)=NN1c1ccccc1`, the activation factor turned out to be 2.2 and the activity change, negative = activation is -120% (active).
With `CC(=O)Nc1ccc(SCC(=O)OCC(=O)NC(=O)NCc2ccco2)cc1`, the activation factor came out at 0.893 and the activity change, negative = activation was 10.7% (inactive).
The matching figures for `Cc1cccc(NC(=O)C2=C(O)c3ccccc3N(C)S2(=O)=O)c1`: 0.998 and 0.2% (inactive).
For `C=CCNc1nc(Nc2ccc(OC)cc2)nc(OC)n1`, the activation factor turned out to be 0.992 and the activity change, negative = activation was 0.8% (inactive).
The matching figures for `CCN(CC)S(=O)(=O)c1ccc(NC(=O)Cn2c(=O)sc3ccccc32)cc1`: 1.31 and -30.9% (inactive).
`C#CCOCCOCCOCCNc1nc(N2CCN(C(=O)CCCCCCCCCCNC(=O)[C@H](CO)n3cc(CCCSC)nn3)CC2)nc(N2CCN(C(=O)CCCCCCCCCCNC(=O)[C@H](CCCCN)n3cc(C[C@@H](C)CC)nn3)CC2)n1`: the activation factor amounted to 2.83 and the activity change, negative = activation was -183% (active).
The corresponding values for `COc1ccc(NC(=S)NCC2CCCO2)c(OC)c1` (configuration not stated) are 0.95 and 4.95% (inactive).
In the case of `Cc1cc(C)cc(NC2=NC3(CCCCC3)N=C(N)N2)c1`, the activation factor came out at 3.22 and the activity change, negative = activation was -222% (active).
